Assay outcomes as filed in PubChem.
In the library only some 12% were active in any assay of this set; here they are far more common.
Shiga toxin inh – Shiga toxin inhibition. AID 2315. Vero cells, Shiga toxin protein synthesis inhibition reporter. inhibition, % at 38.7 µM. actives 9.2% (n = 290,000); in the data active = inhibition mostly above about 28%, no sharp cut-off; inactive = mostly below about 43%
NS1 function inh – blocks influenza NS1 protein function | actives 0.4% (n = 270,000) | Potency, µM (doses to about 46.1 µM) | AID 2326; also: actives are rising curves; nearly all actives have a fitted effect of over 50% in size
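Read-out: OD600 growth recovery of NS1-expressing budding yeast. Cells grown overnight at 30C in -URA glucose medium, washed, resuspended and diluted 1:100 in 2% galactose assay medium, pH 6.0. Same strain lacking NS1 served as positive control.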
CHX counter – counter-screen for Shiga toxin inhibitors: cycloheximide protein synthesis inhibition; actives 12% (n = 300,000); AID 2314; cell reporter, cycloheximide protein synthesis inhibition counterscreen; max response, %; in the data active = max response mostly above about 13%, no sharp cut-off; inactive = mostly below about 14%; also: read at 38.3 µM for the half of the compounds with a filed dose
SARS PLpro yeast – SARS-CoV PLP inhibition in yeast. actives 0.19% (n = 330,000). Potency, µM (highest dose often 32.9 µM), usual class: activators. S. cerevisiae expressing SARS-CoV PLpro, growth rescue; also: nearly all actives have a fitted effect of over 55% in size
Hits are given with their value; n = inactive; u = inconclusive; x = not tested or not shown. Unless noted, calls follow the shape of the full dose curve.

SMILES	Shiga toxin inh	NS1 function inh	CHX counter	SARS PLpro yeast
CCCN(CC(=O)Nc1ccccc1C)C(=O)c1ccc(C2SCCS2)cc1	x	x	x	n
COc1cccc(CN2CCN(C(=O)c3oc4c(F)cccc4c3C)CC2=O)c1	n	n	n	n
O=C(Cc1ccc(Cl)c(Cl)c1)N/N=C/c1cccnc1	n	n	n	n
Cc1nnc(N/N=C/c2ccc(Br)cc2)n1N	x	n	10.0	n
COc1cc(/C=C/C(=O)OCC(=O)N2CCC(C)CC2)ccc1OCC#N	x	x	x	n
CN(C)c1ccc(/C=C(\C#N)c2ccccc2)cc1	63	n	57	n
O=C(Nc1ccc(CN2CCCCC2)cc1)c1cccc(F)c1	39	n	31	n
N#Cc1cccc(-c2nnc(SCc3ccccc3C#N)o2)c1	89	n	46	n
COc1ccc2c(c1)cc(C(O)c1ccccn1)n2S(=O)(=O)c1ccccc1 (stereo not given)	41.0	n	19.4	n
CC(C)(C)NC(=O)CN(Cc1ccc(F)cc1)C(=O)Cn1nnc(-c2ccc(F)cc2)n1	n	n	n	n
OCCNc1nc(N2CCN(c3ccccc3)CC2)nc2ccccc12	n	n	n	n
CCCn1nnc(NC(=O)COc2ccccc2Cl)n1	61.9	n	24.3	n
Cc1ccc2sc(NC(=O)CN3C(=O)c4ccccc4C3=O)nc2c1C	n	n	n	n
O=S(=O)(c1ccccc1)n1nc(-c2ccccc2)nc1NCc1ccco1	74	n	30	n
CN(C(=O)c1cccc(Br)c1)C1CCS(=O)(=O)C1 (stereo not given)	x	x	x	n
COc1ccc2cc3cc(C(=O)NCCN4CCN(Cc5ccccc5)CC4)oc3nc2c1	n	n	n	n
Nc1ccccc1OCCOc1ccccc1N	n	n	20	n
O=C1CCCC(=O)C1CS(=O)(=O)c1ccccc1	n	n	n	n
COCc1c(CCl)cnc(C)c1O	48	n	8.1	n
O=C(Nc1cccc(NC(=O)c2ccccc2Cl)c1)c1ccc([N+](=O)[O-])o1	n	n	n	n
Cc1c(CCC(=O)N[C@@H](C)C(=O)O)c(=O)oc2cc3occ(-c4ccccc4)c3cc12	n	n	n	n
COc1ccc(C2=COc3ccccc3C(=O)N2)cc1	55.6	x	21.1	n
Fc1ccc(CNCc2ccccc2Cl)cc1	n	x	n	n
O=C(CSc1nnc(NC(=O)c2ccc(F)cc2F)s1)NC1CC1	n	n	n	n
COc1ccc(NC(=O)c2cnc(SC)n2-c2ccc(F)cc2)c(OC)c1	n	n	n	n
SMILES	Shiga toxin inh	NS1 function inh	CHX counter	SARS PLpro yeast
O=C(CCn1c(=O)sc2ccccc21)NCc1ccc2c(c1)OCO2	n	n	12.0	n
CCOC(=O)c1cnc2c(C)cccc2c1NCc1ccco1	37.0	n	24.2	n
C/C(=N/NC(=O)c1ccc(-c2ccccc2)cc1)c1cc(O)cc(O)c1	n	n	n	n
COc1ccc(OCCSc2nnc(-c3ccc(OC)cc3)n2N)cc1	n	n	n	n
CCOC(=O)c1cnn(-c2ncnc3c2oc2ccccc23)c1N	n	n	15.9	n
CCOc1ccccc1C(=O)Nc1nnc(COC)s1	n	n	21	n
COc1ccc(C(=O)N/N=C(\C)c2cccc(NC(=O)c3ccc(F)cc3)c2)c(OC)c1	n	n	26	n
COc1ccc2cc(C(N)=O)/c(=N\NC(=O)c3ccccc3)oc2c1	68.3	n	43.6	n
Cc1ccc(C(=O)n2nc(C#N)c(C#N)c2N)cc1	n	n	n	n
C/C(=N\Nc1nc(-c2ccccc2O)nc2ccccc12)c1ccccc1	n	n	n	n
C/C(=N/NC(=O)c1cnccn1)c1ccncc1	n	x	n	n
O=C(NCCc1ccccc1)c1coc(=O)c(Br)c1	n	n	13.8	n
Nc1nonc1C(=O)N/N=C/c1ccc(-c2ccc(Cl)c(C(=O)O)c2)o1	48	x	14	n
CCOc1ccc(C(=O)CSc2nnc(N)s2)cc1	73	n	n	n
COc1ccccc1/C=C/C=N/NC(=O)c1cnccn1	64	n	35	n
O=C(CCn1c(=O)oc2ccccc21)NCc1ccc2c(c1)OCO2	n	n	n	n
COc1cc(CNc2ccc3c(c2)CCC3)cc(OC)c1O	62.5	n	30.0	n
COc1ccccc1-n1c(SCC(=O)N2CCCC2)nnc1-c1ccccc1	n	n	n	n
COc1cccc2oc(-c3ccccc3)cc(=O)c12	32.9	x	29.2	x
CCOc1ccc(C2C(C(=O)c3ccc(C)o3)=C(O)C(=O)N2c2nc(C)c(C(=O)OC)s2)cc1 (stereo not given)	47	n	26	n
CC(=O)N1CCN(c2ccc(NC(=O)c3ccc4c(c3)OCCO4)cc2)CC1	n	n	n	n
CC(=O)NC12CC3CC(C1)CC(C(=O)OCC(=O)Nc1c(F)cccc1F)(C3)C2	x	x	x	n
O=C(N/N=C/c1ccc(F)cc1)c1cccc(NC(=O)c2ccc(F)cc2)c1	100	n	34	n
O=C(CSc1ncn[nH]1)c1ccccc1	51.6	n	n	n
Cc1ccc(C(=O)Nc2nc(=O)n(C(=O)c3ccccc3Cl)s2)cc1	48.6	n	30.8	n
SMILES	Shiga toxin inh	NS1 function inh	CHX counter	SARS PLpro yeast
COc1ccc(/C=C/C(=O)N2CCN(C)CC2)cc1S(=O)(=O)N1CCCCC1	n	n	n	n
Cc1cccc2c1cnn2C(=O)Nc1ccc(Br)cc1F	n	n	n	n
CN(Cc1ccccn1)C(=O)C1CCC(=O)N(CCc2ccc(Cl)cc2)C1 (stereo not given)	n	n	n	n
CCOC(=O)c1ccc2ncc(C(=O)OCC)c(NCc3ccco3)c2c1	n	n	26.7	n
COc1ccc(NC(=O)c2nnn(CC(=O)Nc3ccc4c(c3)OCO4)c2N)c(OC)c1	n	n	n	n
CCCCn1cnc2c(SC)ncnc21	x	n	x	x
O=C(N/N=C/c1ccc([N+](=O)[O-])s1)c1ccccc1Br	n	n	n	n
COc1cc(C(=O)Nc2nc(-c3ccc(Cl)cc3)c(C)s2)ccc1OCC(=O)Nc1ccc(F)cc1	n	n	n	n
N/C(=N\c1nc2ccccc2o1)NC(=O)c1ccccc1Br	80	n	33	n
Cc1cc(C)n(CCC(=O)Nc2ccc3c(c2)OCCO3)n1	44.9	n	15.2	n
COC(=O)c1cc(Cl)c(NC(=O)c2ccc(C(C)(C)C)cc2)cc1OC	44.1	n	26.4	n
Cc1nn(-c2ccccc2)c2sc(C(=O)N3CCCCC3)cc12	114	n	48	x
COc1ccc(/C=N/Nc2nnc(C)n2N)cc1OC(C)=O	n	n	12	n
Cc1nc2cc(-c3ccc(Cl)cc3)nn2c(NCCN(C)C)c1C	80	n	60	n
COc1ccc(OCCSc2nc3ccccc3n2CCC(=O)O)cc1	x	n	n	n
COc1ccc(NC(=O)Cc2ccc(Cl)cc2Cl)cn1	n	x	n	n
O=C(Nc1ccc(Cl)cc1C(F)(F)F)c1ccccc1	n	n	16	u
Cc1ccc(CNCCc2ccccc2F)cc1	n	n	13.6	n
CCCCCCCN1C(Nc2ccccc2)=NC[C@@H]1C	x	x	x	n
CC(C)OC(=O)c1ccc2nc3ccccc3nc2c1	125	n	87	n
O=C(NCc1ccncc1)C1COc2ccccc2O1 (stereo not given)	n	n	n	n
CCOC(=O)Cn1nc(-c2ccc(Cl)cc2)cc1N	92	n	38	n
Cc1nc(-c2ccc([N+](=O)[O-])cc2)sc1C(=O)O	n	n	20	n
CC(C)OC(=O)Nc1ccc2c(c1)N(C(=O)CCN1CCOCC1)c1ccccc1CC2	n	n	n	n
c1ccc(Nc2nc(NCc3ccco3)c3ccccc3n2)cc1	33	n	16	n
O=C(/C=C/c1ccc(S(=O)(=O)N2CCOCC2)cc1)NCc1ccccc1F	x	x	x	n
O=C(CSc1ccc(-c2nc3ccccc3[nH]2)cn1)N1CCN(C(=O)c2ccco2)CC1	n	n	n	n
